ZTA counter: ZTA (EBV) inhibition in EBNA-1 counter-screen; P03206; ZTA-DNA binding, fluorescence polarization; inhibition, % at 11 µM; actives 0.15% (n = 320,000); AID 2234; in the data active = inhibition above about 33%
Target sequence (P03206 whole entry, looked up): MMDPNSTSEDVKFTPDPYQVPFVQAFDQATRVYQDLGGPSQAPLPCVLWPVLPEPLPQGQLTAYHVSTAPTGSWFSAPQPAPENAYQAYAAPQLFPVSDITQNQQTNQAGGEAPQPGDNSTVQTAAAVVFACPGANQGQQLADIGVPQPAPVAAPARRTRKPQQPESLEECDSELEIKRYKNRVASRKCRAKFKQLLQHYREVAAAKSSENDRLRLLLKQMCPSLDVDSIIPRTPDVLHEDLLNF
PAFAH1B3 inh: blocks human PAF acetylhydrolase 1B catalytic subunit 3; Q15102; recombinant PAFAH1B3, FP-rhodamine probe, fluorescence polarization; inhibition, % at 3.39 µM; actives 0.28% (n = 340,000); AID 492972;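 active = inhibition above the screen-wide average of all tested compounds plus 3 SD, cut at about 25% in these data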;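 also: 0% = enzyme with DMSO only and 100% = wells lacking PAFAH1B3 protein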
rCAG binder: molecules binding r(CAG) RNA repeats. r(CAG) RNA repeat, TO-PRO-1 dye displacement fluorescence. inhibition, % at 3 µM. actives 1.3% (n = 370,000);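 active = inhibition above the plate cutoff, the mean of all test compounds on that plate plus 3 SD, cut at about 35% in these data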;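 also: 0% = DMSO alone and 100% = 100 µM mitoxantrone as full dye displacement; higher means more dye released from RNA so lower well fluorescence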
PAFAH1B2 FP inh: inhibitors of human PAFAH1B2; P68402; recombinant PAFAH1B2, FP-rhodamine activity probe, fluorescence polarization; inhibition, % at 3.39 µM; actives 1.2% (n = 340,000); AID 492953;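 active = inhibition above the mean of all tested compounds plus 3 SD, cut at about 24% in these data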;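 also: 0% = enzyme with DMSO and 100% = wells lacking PAFAH1B2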
Target sequence (P68402 whole entry, looked up): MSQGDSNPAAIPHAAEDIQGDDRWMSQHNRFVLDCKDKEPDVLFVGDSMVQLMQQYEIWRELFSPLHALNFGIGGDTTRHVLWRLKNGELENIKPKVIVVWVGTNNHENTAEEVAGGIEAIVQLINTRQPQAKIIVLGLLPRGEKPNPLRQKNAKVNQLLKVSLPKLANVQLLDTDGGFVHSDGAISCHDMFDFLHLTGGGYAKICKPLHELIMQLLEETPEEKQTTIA
PAFAH2 FP inh: PAFAH2 (human) inhibition. Q99487. recombinant PAFAH2, FP-rhodamine activity probe, fluorescence polarization. inhibition, % at 3.39 µM. actives 0.99% (n = 340,000);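 active = inhibition above the mean over all tested compounds plus 3 SD, cut at about 30% in these data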;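 also: inhibitors block probe labeling of enzyme so polarization drops; 0% = enzyme with DMSO and 100% = wells lacking PAFAH2 protein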
EBNA-1 inh: blocks EBNA-1 binding to DNA. EBNA-1 DNA binding, fluorescence polarization. inhibition, % at 14.8 µM. actives 0.34% (n = 300,000). AID 1950; in the data active = inhibition above about 28%
The depositor's hits bear a star; i = inactive; · = not tested or not shown; + = active, no number. A selection: hits, their analogues and other compounds. The true share with any hit is near 2.9%.

SMILES	ZTA counter	PAFAH1B3 inh	rCAG binder	PAFAH1B2 FP inh	PAFAH2 FP inh	EBNA-1 inh
C/C(CC(C)(C)C1CCCCC1)=N\NC(N)=S	17	2	-5	41*	2	12
CNC(=O)C1CC(=O)N(CCc2ccccc2)C(=Nc2ccc(OC)cc2)S1 (stereo unspecified)	-8	2	-3	4	-7	-9
COc1ccc(S(=O)(=O)N2CCOCC2)cc1NC(=O)CN(C)Cc1c(F)cccc1Cl	-12	-3	-3	1	7	-15
COc1cc2c(NCCCCCCO[N+](=O)[O-])ncnc2c(OC)c1OC	·	·	1	·	·	·
C=CCN1C(=O)[C@H](CC(=O)NCc2cccc3ccccc23)[C@@]2(C(=O)OCC)CCCC=C12	·	·	4	·	·	·
O=C(COC(=O)c1ccc([N+](=O)[O-])o1)NC1CCCCC1	·	15	4	8	29	·
C[C@@H]1O[C@@H](OC[C@H]2O[C@@H](Oc3cc(O)c4c(=O)cc(-c5ccc(O)c(O)c5)oc4c3)[C@H](O)[C@@H](O)[C@@H]2O)[C@H](O)[C@H](O)[C@H]1O	·	87*	·	75*	23	·
Cc1ccc(N2CC(C(=O)Nc3nnc(SCC(=O)Nc4nc(C)cs4)s3)CC2=O)cc1 (stereo unspecified)	-11	3	3	0	8	31*
CCCC[C@H](C(=O)N(C)c1ccccc1)[C@@H](O)c1ccc2ccccc2c1	·	·	2	·	·	·
O=[N+]([O-])c1ccc(Sc2cccc[n+]2[O-])c2nonc12	·	83*	2	56*	90*	·
O=C(CN1CCN(S(=O)(=O)c2ccc(Br)cc2)CC1)N/N=C/c1ccncc1	-9	8	-5	29*	-6	-8
S=c1[nH]nc(-c2ccccc2Br)n1Cc1ccccc1	2	2	-1	29*	2	-4
CSc1ccccc1NC(=O)CN(C)Cc1cc(=O)n2ccsc2n1	-17	2	-2	1	2	-1
CC(CCN1CCC(C(O)(c2ccccc2)c2ccccc2)CC1)Oc1cccc(F)c1 (stereo unspecified)	·	·	1	·	·	·
Clc1ccc(SCCn2ccnc2)cc1	22	7	1	35*	1	6
CC(=O)c1cccc(Nc2nc(-c3ccccc3)nc3ccccc23)c1	12	10	17	-4	-2	10
CCOC(=O)C1C(C(=O)OCC)C1(c1ccccc1)c1ccccc1 (stereo unspecified)	-22	8	-7	29*	-6	1
COCCNC(=O)C(=O)NCCN1CCNCC1	-13	-2	-1	4	1	0
O=C(NCCc1ccccc1)OCc1cn(-c2ccccc2Cl)nn1	·	·	3	·	·	·
CN(c1ccccc1)S(=O)(=O)c1cccc(NC(=O)CSc2ncn[nH]2)c1	-18	-1	6	25*	4	10
COc1ccc(S[C@]2(C(=O)N3CCN(c4ncccn4)CC3)CC(=O)N(c3ccc4ccccc4c3)[C@@H]2c2ccc(OC)cc2)cc1	·	·	14	·	·	·
CCOc1ccc(C2Nc3cccc4cccc(c34)N2)cc1OC	-5	9	11	-1	9	-7
O=C(CSc1ccccn1)Nc1nc2ccccc2s1	1	-4	-3	6	-2	7
O=C(CCc1ccccc1)NNC(=O)Cc1ccc(Cl)cc1	-2	9	-2	25*	13	6
COc1ccc(S[C@]2(C(=O)N3CCOCC3)CC(=O)N(S(=O)(=O)c3ccc(F)cc3)[C@@H]2c2ccc(OC)cc2)cc1	·	·	12	·	·	·
SMILES	ZTA counter	PAFAH1B3 inh	rCAG binder	PAFAH1B2 FP inh	PAFAH2 FP inh	EBNA-1 inh
O=C(NNC(=O)C12CC3CC(CC(Cl)(C3)C1)C2)c1csc(N2CCOCC2)n1	1	3	4	33*	11	1
COC(=O)[C@]12C[C@H](CC(=O)N3CCCC3)C(=O)N(CCc3ccc(OC)c(OC)c3)C1=C[C@H](C(C)C)O[C@@H]2C1CC1	·	·	-2	·	·	·
CC(=O)C[C@@H](O)CC(=O)[C@H]1OC(=O)CCCCCc2ccccc21	·	13	4	7	0	·
O=C(O)c1ccc(CSc2nnnn2-c2ccc(F)cc2)cc1	21	5	2	0	6	0
CC1CCN(S(=O)(=O)c2ccc(NC(=O)CN3CCOCC3)cc2)CC1	10	17	-1	33*	9	11
N#Cc1cc2c(nc1SCC(O)CS(=O)(=O)Cc1ccc(Cl)cc1)CCCC2 (stereo unspecified)	2	-2	3	30*	10	-15
Cc1ccc(S(=O)(=O)Nc2ccc3oc(=O)sc3c2)c(C)c1	-5	-1	24	28*	8	7
COc1ccc(CNC(=O)c2[nH]c(C(F)(F)F)nc2-c2ccccc2)cc1OC	·	·	3	·	·	·
CCCOc1ccccc1OCC(=O)N1CCN(S(=O)(=O)c2ccc(Cl)cc2)CC1	-6	-1	0	25*	-4	·
C=CCNC(=O)c1onc(CSc2ccccc2)c1C(=O)NCC=C	-5	20	-6	-1	-1	-10
N#Cc1c(NC(=O)CSc2n[nH]c(N)n2)oc(-c2ccccc2)c1-c1ccccc1	16	10	26	25*	-3	-4
O=C(Nc1ccccc1)OC[C@@H]1CSCCS(=O)(=O)N1	·	·	0	·	·	·
CCCC1=NN2C(=N)/C(=C\c3ccc(SCc4ccco4)o3)C(=O)N=C2S1	61*	-100	·	-17	-21	50*
O=C(c1ccccc1)c1ccc(N2CCOCC2)cc1	·	16	0	3	-7	·
CC1(C)NC(=O)N(CC(=O)OCC(=O)c2ccc(F)cc2)C1=O	1	2	2	5	6	102*
Cn1c(=O)c(NCCO)c2c3c(cccc31)C(=O)c1ccccc1-2	9	41*	i	41*	58*	-8
Nc1nc(SCC(=O)C23CC4CC(CC(C4)C2)C3)n[nH]1	-5	-2	3	27*	0	-4
O=C(COC(=O)c1c[nH]c2ccccc12)Nc1ccc(F)cc1	6	1	2	0	77*	·
COC(=O)[C@]12C[C@H](CC(=O)NCCc3ccccc3OC)C(=O)N(Cc3cccc4ccccc34)C1=C[C@H](COCc1ccccc1)O[C@@H]2C	·	·	11	·	·	·
COc1ccc(C(=O)Nc2c(N)nc(SCC(=O)NCC3CCCO3)[nH]c2=O)cc1 (stereo unspecified)	0	4	-2	5	9	1
CC(C)C[C@H]1COc2cccc(N(C)CCO)c2S(=O)(=O)N1	·	·	0	·	·	·
O=C(CCCCl)NC1=NN(c2ccccc2)C(=O)C1	5	-4	10	3	-7	-1
CCCCNC(=O)c1cccc(S(=O)(=O)N2CC3(C)CC2CC(C)(C)C3)c1 (stereo unspecified)	-13	1	-4	36*	8	·
Cc1c(C)c2ccc(OC(C)C(=O)N[C@@H](Cc3c[nH]c4ccccc34)C(=O)O)c(C)c2oc1=O (stereo partly specified)	2	3	34	24*	1	0
CCC(=O)N1Cc2cc(C(=O)Nc3nccs3)nc(-c3cccc(-c4ccccc4OC)c3)c2[C@H]1CCO	·	·	7	·	·	·

Screening data from PubChem.
